# Compound activity from PubChem BioAssay.
# In the library only some 6.8% were active in any assay of this set; here they are far more common.
# Pf Dd2 inh: inhibitors of Plasmodium falciparum Dd2 growth. activity change, % at 10 µM. P. falciparum Dd2 growth, SYBR Green, 72 h; hits give low values. 94,000 compounds, 2.3% hits. AID 1159554; in the data active = activity change below about -80%; inconclusive = no clear call, values can overlap the other calls
# T cruzi growth-1: inhibitors of T. cruzi proliferation; 77,000 compounds, 5.9% hits; T. cruzi beta-gal in NIH3T3, GalScreen luminescence, 90 h; inhibition, % at 8.34 µM; AID 624255;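 active = mean inhibition above about 93%, with at least 55% of replicates each passing it, limit read from the data, passing the limit was not always enough; inconclusive = only one of those two conditions holds; inactive = neither condition holds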
# C diff growth: blocks growth of Clostridium difficile | Clostridium difficile clinical isolate growth, OD600, 24 h; hits give low values | AID 1259249 | growth activity, negative = inhibition, % at 16 µg/mL (by protocol) | 86,000 compounds, 0.25% hits;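 active = mean growth activity at or below -80% and every replicate also at or below -80%; inconclusive = mean at or below -80% but some replicate above -80%; inactive = mean growth activity above -80%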
# T cruzi growth-2: inhibitors of T. cruzi proliferation; shares compounds with T cruzi growth-1; T. cruzi beta-gal in NIH3T3, GalScreen luminescence, 90 h; inhibition, % at 8.35 µM; 5,600 compounds, 72% hits; AID 651739;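 active = mean replicate inhibition above about 95% and at least 55% of replicates individually reaching it, limit read from the data; inconclusive = only one of the two criteria is met; inactive = neither criterion is met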
# T cruzi growth-3: inhibitors of T. cruzi proliferation; shares compounds with T cruzi growth-1; T. cruzi beta-gal in NIH3T3, GalScreen luminescence, 90 h; inhibition, % at 2.09 µM; 5,600 compounds, 21% hits;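 active = mean inhibition above about 95%, with at least 55% of replicates also reaching it, limit read from the data; inconclusive = meets just one of the two conditions; inactive = meets neither condition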
# NIH3T3 tox: NIH/3T3 (mouse) viability loss; shares compounds with T cruzi growth-1; NIH/3T3 viability, CellTiter-Glo ATP luminescence, 90 h; cytotoxicity (signal decrease), % at 8.35 µM; 5,600 compounds, 14% hits; AID 651742;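 active = mean signal decrease across replicates above about 35% based on untreated-well scatter, with enough replicates individually passing, limit read from the data; inconclusive = no rule stated though some were filed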
# NIH3T3 tox 2: cytotoxicity in mouse NIH/3T3 fibroblasts; shares compounds with T cruzi growth-1; NIH/3T3 viability, CellTiter-Glo ATP luminescence, 90 h; inhibition, % at 24.9 µM; 5,600 compounds, 56% hits; AID 651744;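 active = mean loss of cell viability signal at or above a set limit, and enough replicates individually reaching it; inconclusive = meets only the mean limit or only the replicate share; inactive = meets neither condition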
# Numbers stand for hits; n = inactive; u = inconclusive; x = no result shown.
SMILES,Pf Dd2 inh,T cruzi growth-1,C diff growth,T cruzi growth-2,T cruzi growth-3,NIH3T3 tox,NIH3T3 tox 2
C[C@@H]1CN([C@H](C)CO)S(=O)(=O)c2ccc(/C=C/c3ccccc3)cc2O[C@@H]1CN(C)Cc1cccnc1,n,128,n,n,n,83,96
C[C@H](CO)N1C[C@H](C)[C@@H](CN(C)CC2CCCCC2)OCCCC[C@H](C)Oc2ccc(N(C)C)cc2C1=O,n,99,n,110,n,n,n
C[C@H](CO)N1C[C@H](C)[C@@H](CN(C)Cc2ccc(-c3ccccc3)cc2)Oc2c(NC(=O)c3ccncc3)cccc2C1=O,n,102,n,105,98,49,36
O=C(C[C@H]1CC[C@@H]2[C@H](COC[C@@H](O)CN2Cc2nccs2)O1)NCc1ccc(F)cc1,n,n,n,x,x,x,x
CN(C)CC(=O)N[C@@H]1C=C[C@H](CC(=O)O)O[C@H]1CO,n,x,n,x,x,x,x
COCC#Cc1ccc2c(c1)O[C@@H](CN(C)S(=O)(=O)c1ccc(C)cc1)[C@H](C)CN([C@@H](C)CO)S2(=O)=O,n,n,n,x,x,x,x
CCc1cnc(N2[C@H](C#N)[C@H](c3ccc(-c4cccc(F)c4)cc3)[C@H]2CO)s1,n,105,n,105,n,n,26
O=C(C[C@H]1CC[C@H]2[C@@H](COC[C@H](O)CN2Cc2ccc(Oc3ccccc3)cc2)O1)N1CCOCC1,n,n,x,x,x,x,x
O=S(=O)(c1ccccc1F)N1CCCCN2[C@@H](CO)[C@@H](c3ccc(-c4cccnc4)cc3)[C@@H]2C1,n,n,n,x,x,x,x
C[C@H]1CCCCO[C@@H](CN(C)Cc2ccc(C(F)(F)F)cc2)[C@@H](C)CN([C@@H](C)CO)C(=O)c2cc(NS(=O)(=O)c3cccs3)ccc2O1,n,111.9,n,n,n,n,105.1
COc1cccc(NC(=O)N[C@H]2CC[C@H](CC(=O)NCc3ccncn3)O[C@H]2CO)c1,n,n,x,x,x,x,x
COc1ccc(CN(C)C[C@H]2Oc3ccc(NC(=O)Nc4ccc(C(F)(F)F)cc4)cc3CC(=O)N([C@H](C)CO)C[C@H]2C)cc1,n,n,n,x,x,x,x
CCCNC(=O)N1CCC2(CC1)CN(C(=O)c1cccnc1)[C@H](CO)c1[nH]c3cc(OC)ccc3c12,n,x,n,x,x,x,x
C[C@@H]1CN([C@@H](C)CO)C(=O)Cc2cc(NC(=O)Nc3ccccc3)ccc2O[C@@H]1CN(C)Cc1ccncc1,n,n,x,x,x,x,x
C[C@H](CO)N1C[C@H](C)[C@H](CN(C)Cc2ccccc2)Oc2c(NC(=O)c3ccc(-c4nccs4)cc3)cccc2C1=O,n,n,n,x,x,x,x
N#C[C@@H]1[C@H](c2ccc(C#CC3CCCC3)cc2)[C@@H](CO)N1S(=O)(=O)c1ccccc1,n,97,n,96,107,n,108
Cc1noc(C)c1S(=O)(=O)N(C)C[C@H]1OCCCC[C@@H](C)Oc2ccc(NC(=O)Nc3ccc(C(F)(F)F)cc3)cc2C(=O)N([C@H](C)CO)C[C@@H]1C,n,110,n,108,102,n,32
O=C(Nc1ccccc1)N1CCCCN2[C@@H](CO)[C@@H](c3ccc(C#CC4CC4)cc3)[C@@H]2C1,n,n,n,x,x,x,x
COc1ccc(S(=O)(=O)Nc2ccc3c(c2)C(=O)N([C@H](C)CO)C[C@H](C)[C@@H](CN(C)C(=O)Nc2ccc(C(F)(F)F)cc2)OCCCC[C@H](C)O3)cc1,n,101.3,n,108.9,115.6,n,n
COc1cccc(C#Cc2ccc3c(c2)O[C@H](CN(C)C(C)=O)[C@@H](C)CN([C@H](C)CO)S3(=O)=O)c1,n,u,n,105,n,n,35
C[C@H](CO)N1C[C@H](C)[C@@H](CN(C)Cc2ccc(Oc3ccccc3)cc2)Oc2ccc(NC(=O)C3CC3)cc2C1=O,n,n,n,x,x,x,x
CNC[C@H]1Oc2c(NC(=O)Nc3c(C)noc3C)cccc2C(=O)N([C@H](C)CO)C[C@@H]1C,n,n,n,x,x,x,x
Cc1ccccc1-c1ccc([C@@H]2[C@H](CO)N3CCCCN(S(C)(=O)=O)C[C@@H]23)cc1,n,n,n,x,x,x,x
CCCNC(=O)N1[C@@H]2CNC[C@H]1C2c1ccc(-c2ccc(C#N)cc2)cc1 (stereo partly drawn),n,x,n,x,x,x,x
COc1ccc2c3c([nH]c2c1)[C@@H](CO)N(C(=O)c1ccncc1)CC31CN(C(=O)NC(C)C)C1,n,x,x,x,x,x,x
